The list is not random: actives were taken first. Their share in the collection is about 1.2%.
GC-A act = GC-A (human) enzyme activation | HEK293 GC-A cells, cGMP TR-FRET, EC30 ANP; 0% at EC30 ANP, 100% saturating ANP | activation, % at 10 µM | P16066 | hit rate 0.14% among 370,000; in the data active means activation above about 40%
TLR4 MyD88 comp = inhibitors of human TLR4-MyD88 binding; O00206+Q99836; HeLa CL3-4 TLR4/MyD88 BLA complementation, FRET ratio; inhibition, % at 8.4 µM; hit rate 0.18% among 200,000; in the data active means inhibition above about 25%;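 further: 0% = vehicle and 100% = reference inhibitor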
NPR2 activator = GC-B (human) receptor activation; HEK293-GC-B cells, CNP EC30, cGMP TR-FRET; 0% at EC30 CNP, 100% saturating CNP; hit rate 0.11% among 370,000; AID 1920062; P20594; activation, % at 10 µM;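 active means activation at 10 µM reaching about 35% in either raw or pattern-adjusted values, limit read from the data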
TLR9-MyD88 block = blocks human TLR9 binding to MyD88; Q9NR96+Q99836; CHO BLA complementation TLR9-MyD88, CCF4 FRET ratio; inhibition, % at 4.98 µM; hit rate 0.21% among 340,000;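 active means inhibition above the mean over all tested compounds plus 3 SD, cut at about 21% in these data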;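 further: 0% = DMSO only wells and 100% = clavulanate BLA inhibitor control wells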
NOD2-RIPK2 inh = blocks binding of human NOD2 to RIPK2; O43353; CHO BLA complementation NOD2-RIPK2, CCF4 ratio; inhibition, % at 4.98 µM; hit rate 0.38% among 360,000; in the data active means inhibition above about 21%;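 further: 0% = vehicle only and 100% = reference blocker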
Target sequence (O43353 whole entry, looked up): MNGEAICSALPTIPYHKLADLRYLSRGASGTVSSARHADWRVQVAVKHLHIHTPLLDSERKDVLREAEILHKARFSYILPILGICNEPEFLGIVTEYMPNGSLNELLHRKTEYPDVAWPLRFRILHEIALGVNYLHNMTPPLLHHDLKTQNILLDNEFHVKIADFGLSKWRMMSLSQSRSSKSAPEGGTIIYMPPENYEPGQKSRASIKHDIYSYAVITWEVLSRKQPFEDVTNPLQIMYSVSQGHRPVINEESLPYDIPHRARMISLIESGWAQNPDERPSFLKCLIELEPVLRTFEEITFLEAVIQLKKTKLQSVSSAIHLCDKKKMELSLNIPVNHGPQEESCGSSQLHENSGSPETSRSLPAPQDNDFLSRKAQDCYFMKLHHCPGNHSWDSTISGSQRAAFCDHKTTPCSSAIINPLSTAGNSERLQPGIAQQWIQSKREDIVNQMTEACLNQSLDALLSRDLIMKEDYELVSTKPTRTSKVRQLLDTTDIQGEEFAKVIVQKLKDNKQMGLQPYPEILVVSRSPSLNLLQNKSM
Neddylation inh = blocks human cullin neddylation. P61081+Q13564. inhibition, % at 25 µM. AID 651699. TR-FRET cullin neddylation, biochemical. hit rate 0.58% among 360,000; in the data active means inhibition above about 36%
Active calls of the source: *; i = inactive; nt = not tested or not shown.

SMILES	GC-A act	TLR4 MyD88 comp	NPR2 activator	TLR9-MyD88 block	NOD2-RIPK2 inh	Neddylation inh
Cc1cc(=O)oc2cc(NC(=O)C(C)Oc3ccc(F)cc3)ccc12 (configuration not stated)	-2	nt	-6	-2	-3	39*
COc1ccccc1-n1c(SCC(=O)Nc2cc(C)on2)nc2c([nH]c3ccccc32)c1=O	71*	nt	0	-7	-3	-22
COc1ccc(C2Nc3ccccc3C(=O)N2Cc2ccc(C)o2)cc1COc1c(C)cccc1C (configuration not stated)	-5	nt	-7	nt	nt	nt
Cc1cc(Nc2cc(C(=O)O)ccc2C)n2ncnc2n1	2	-14	2	8	-9	8
CCCCCCC(=O)Nc1cc2c(C)cc(=O)oc2cc1C	2	-15	5	9	-10	8
CCOC(=O)c1c(C)n(CCOc2ccccc2)c2ccc(O)cc12	56*	nt	-1	-2	-9	9
COc1ccc(/C(C)=N/NC(=O)c2cccc(S(=O)(=O)N3CCCC3)c2)c(O)c1	-7	nt	-7	6	1	49*
COc1ccc(OC)c(/C=C/C(=O)OCC(=O)NCc2cccs2)c1	4	nt	-3	3	3	52*
CN1CCCN(c2cc(-c3ccc4ccccc4c3)nc3ccnn23)CC1	0	nt	-2	nt	-3	46*
O=C1/C(=C/C=C/c2ccccc2)Oc2c1ccc(O)c2CN1CCN(CCO)CC1	3	nt	1	10	6	1
Cc1ccc(Oc2nc3ccccn3c(=O)c2/C=C(\C#N)C(=O)NC2CCS(=O)(=O)C2)c(C)c1 (configuration not stated)	2	nt	5	-3	-3	nt
Nc1nc2c(nc(Br)n2[C@@H]2O[C@@H]3COP(=O)(O)O[C@H]3[C@H]2O)c(=O)[nH]1	116*	nt	114*	8	-5	-6
S=c1[nH]nc(-c2cc(-c3ccccc3)n[nH]2)n1/N=C/C(Br)=C/c1ccccc1	-7	nt	-7	nt	-4	54*
COC(=O)[C@]12C[C@H](CC(=O)NCc3ccc(C)o3)C(=O)N(CCc3ccc(OC)c(OC)c3)C1=C[C@H](C(C)C)O[C@@H]2C1CC1	-1	nt	4	nt	nt	nt
COc1ccc(Cl)cc1C(=O)NCCS(=O)(=O)N1CCN(c2ccccc2F)CC1	-1	nt	1	-12	-1	-4
CCOc1cc(S(=O)(=O)Nc2cc(C)cc(C)c2)ccc1Cl	-3	-4	47*	3	7	-4
COc1ccc(C(=O)Nc2ccc(Cl)cc2C(=O)NCc2ccco2)cc1OC	33	-7	39*	-10	-1	27
CCCc1nn(C)c2c(=O)[nH]c(-c3cc(S(=O)(=O)N4CCN(C)CC4)ccc3OCC)nc12	52*	nt	58*	3	-7	-9
Nc1ccn([C@@H]2O[C@H](C(=O)N[C@H](CO)Cc3ccccc3)[C@@H](O)[C@H]2O)c(=O)n1	0	nt	1	nt	-8	0
CC1=NN(c2nc(N)nc(/C(C#N)=C/c3ccc([N+](=O)[O-])o3)n2)C(C)(C)C1	46*	nt	41*	-7	-7	-33
CC(c1ccc(NC(=O)OC(C)(C)C)cc1)c1cn(C)c2ccccc12 (configuration not stated)	0	nt	1	nt	nt	nt
COc1ccc(C2=Cc3ccccc3C(CC(=O)C3CC3)N2c2ccc(C#CCCO)cc2)cc1 (configuration not stated)	-11	nt	-4	nt	0	nt
CC(C)CCn1cnc2c(c1=O)c1nc3ccccc3nc1n2Cc1ccc2c(c1)OCO2	39	-8	50*	-4	-13	24
O=C(Nc1nc2cc3c(cc2s1)OCO3)c1ccco1	1	nt	-10	1	-4	nt
O=C(c1ccccc1)N1CCN(C(=O)N2CCOCC2)CC1	nt	5	nt	-12	-3	9
SMILES	GC-A act	TLR4 MyD88 comp	NPR2 activator	TLR9-MyD88 block	NOD2-RIPK2 inh	Neddylation inh
COc1cc(NC(=O)c2ccc(Cl)cc2Cl)ccc1-c1cc2ccccc2oc1=O	9	14	2	2	-1	-63
CN(C)C(CNC(=O)C1CC(=O)N(c2cccc(C(F)(F)F)c2)C1)c1ccccc1 (configuration not stated)	4	nt	-2	-6	-3	-1
Fc1ccc2[nH]c3c(NCc4ccccc4)ncnc3c2c1	8	nt	9	-5	4	52*
COCCn1c(=NC(=O)CCS(=O)(=O)c2ccccc2)sc2cc(C(=O)OC)ccc21	61*	nt	2	5	-13	i
Cc1ccc(Cn2c(=N)c(C(=O)NCC3CCCO3)cc3c(=O)n4cccc(C)c4nc32)cc1 (configuration not stated)	40*	nt	37*	-18	-11	nt
c1ccc(Cn2c(-c3cncs3)nc3ccccc32)cc1	10	-1	3	-4	-4	-15
O=C(Oc1oc(-c2ccco2)nc1C=Nc1ccc(Cl)cc1)c1ccco1	44*	-1	1	-6	5	3
NC(=O)c1ncn([C@@H]2O[C@H](C(=O)N[C@H](Cc3c[nH]c4ccccc34)C(=O)N3CCN(C(=O)C4CC4)CC3)[C@@H](O)[C@H]2O)n1	0	nt	2	nt	nt	nt
CCOc1ccc(CCNC(=O)c2ccccn2)cc1OCC	2	nt	-2	nt	nt	nt
COC(=O)[C@H]1C[C@@]2(N3CCCCC3)c3ccccc3N(S(=O)(=O)c3ccccc3)[C@H]2N1	-7	nt	-6	nt	nt	nt
O=c1nc2n(c3ccc([N+](=O)[O-])cc13)CCCCC2	6	-11	-3	-10	4	-7
CCOC(=O)C1=C(c2ccccc2)N=c2s/c(=C\c3cc(OC)c(OC)c(OC)c3)c(=O)n2C1c1cccs1 (configuration not stated)	-2	24	-4	22*	11	11
CC(=O)OCCn1c(C)[n+](CCOC(C)=O)c2cc(Cl)c(Cl)cc21	5	-4	-1	3	-8	-9
COc1ccccc1-c1cc(C(F)(F)F)nc(S(=O)(=O)CCCC(=O)NCc2ccc(F)cc2)n1	75*	9	12	2	-6	29
O=C(Nc1ccc(Cl)cc1)C1CCCN1S(=O)(=O)c1cccc2cccnc12 (configuration not stated)	-3	nt	3	nt	nt	nt
N#Cc1c(N)n(Cc2ccccc2)c(=O)c2cc([N+](=O)[O-])ccc12	47*	nt	22	4	-4	-4
O=C(CCc1ccccc1)N[C@H]1[C@@H](OC(=O)c2cccnc2)CCC[C@@]12C(=O)N(Cc1ccccc1)c1ccccc12	-5	nt	-3	nt	nt	nt
COC(=O)[C@]12C[C@H](CC(=O)NCc3ccc(C)o3)C(=O)N(Cc3cccc4ccccc34)C1=C[C@H](C(C)(C)C)O[C@@H]2C	-8	nt	-4	nt	nt	nt
COc1ccc(C=NNC(=O)c2ccccc2NS(=O)(=O)c2cccs2)cc1O	-2	nt	-3	-5	-2	26
COc1ccccc1NC(=O)N(C)C[C@@H]1OCc2cnnn2CCCC(=O)N([C@H](C)CO)C[C@H]1C	3	nt	1	-1	1	-6
O=C(C[n+]1ccc2ccccc2c1)c1ccc2ccc3ccccc3c2c1	5	nt	-3	nt	-9	6
